Assay outcomes deposited in PubChem BioAssay by National Center for Advancing Translational Sciences (NCATS).
LDHA inh: blocks human lactate dehydrogenase A; purified LDHA, NADH/diaphorase-resazurin fluorescence; stronger effect = lower value; activity change, % (values are at about 110 or 230 µM); actives 0.15% (n = 480,000); AID 1347041; in the data active = activity change below about -30%; inconclusive = mostly about -25% to -30%;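 note: plate controls were DMSO wells for no effect and wells without enzyme for full effect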
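Enzyme activity of human lactate dehydrogenase 5 (2 nM; 0.06 mM NADH, 0.2 mM pyruvate, 5 min, RT) is measured via a resazurin/diaphorase fluorescence readout of residual NADH.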
KCNH2 3.1 block: inhibitors of human KCNH2 3.1 potassium channel isoform. U2OS KCNH2 3.1, thallium flux FluxOr; stronger effect = lower value. activity change, % (tested at about 1.8 µM). actives 0.95% (n = 340,000);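 active = maximum activity change below -70%; inconclusive = maximum activity change from -70% to -50%; inactive = maximum activity change above -50%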;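 note: thallium influx rate constant from kinetic fluorescence after stimulation buffer; % is set by controls: 0 for no effect and ±100 for the full control effect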
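Virally transduced U2OS (3.1 isoform, 4 h infection in dark at RT) → overnight 37 C → FluxOr + Red40 in HBSS/HEPES, 45 min → stimulation buffer, 2 min kinetic read → rate constant vs DMSO controls.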
ClpP mod: qHTS Assay for Activators of ClpP; Potency, µM (top dose mostly 57.5 µM), without a hit: at the highest dose activity change, negative = active; actives 1.9% (n = 340,000); purified B. subtilis ClpP, FRET peptide cleavage, 20 min; ATP-dependent Clp protease proteolytic subunit (Bacillus subtilis (strain 168)), P80244; AID 651965, 2013; active = well fitted falling curve with a large enough effect; inconclusive = small, poorly fitted or top-dose-only effect; inactive = no such curve, though single readings can be large or run the other way; note: potency is the fitted concentration of half-maximal effect; the source files actives as falling curves though it sought activators and does not explain the sign; nearly all actives have a fitted effect of over 65% in size
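FRET quenching reversal measured ClpP activation: 10 microg/mL B. subtilis ClpP at pH 8 with the FRET-FV decapeptide, read at 430 nm after 320 nm excitation. The 20-min minus 0-min signal was scaled between DMSO/no-enzyme wells and ADEP (5.8 microM final).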
Chronic BCR inh: blocks chronic active B-cell receptor signaling. AID 493014. actives 0.05% (n = 340,000). Potency, µM (top dose mostly 46.1 µM), for inactives: at the highest dose activity change, negative = inhibition, usual class: inhibitors. ABC-DLBCL IkBa-CBG/CBR reporter, luminescence ratio, 4 h; active = well fitted inhibition curve with a large enough effect in the signal ratio, with a control signal flat, not every such curve was filed as active; inconclusive = small, poorly fitted or top-dose-only effect, or effect the other way, or a change in a side signal; the % refers to the signal ratio;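 note: potency is the fitted concentration of half-maximal effect; plate controls were basal doxycycline-induced cells for no effect and cells given 10 µM MG132 for full effect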
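Cell line TMD8 (human ABC DLBCL), stably expressing tet-inducible CBG68-IkBa fusion and CBR; IMDM/0.5% FBS; cpd up to 46 uM; dox induction, 4 h, 37C/5% CO2; dual luminescence; green/red ratio; MG132 control.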
ALOX12 inh: ALOX12 (human) lipoxygenase inhibition | P18054 | purified 12hLO, xylenol orange hydroperoxide absorbance | Potency, µM (doses to about 108 µM), for the others: at the highest dose activity change, negative = inhibition, most hits filed as inhibitors | actives 1.1% (n = 580,000) | AID 1671190; active = well fitted inhibition curve with a large enough effect; inconclusive = small, poorly fitted or top-dose-only effect, or another doubt; inactive = no such curve, though single readings can be large or run the other way; note: potency is the fitted concentration of half-maximal effect; % is set by controls: 0 for no effect and ±100 for the full control effect
Target sequence (P18054 whole entry, looked up): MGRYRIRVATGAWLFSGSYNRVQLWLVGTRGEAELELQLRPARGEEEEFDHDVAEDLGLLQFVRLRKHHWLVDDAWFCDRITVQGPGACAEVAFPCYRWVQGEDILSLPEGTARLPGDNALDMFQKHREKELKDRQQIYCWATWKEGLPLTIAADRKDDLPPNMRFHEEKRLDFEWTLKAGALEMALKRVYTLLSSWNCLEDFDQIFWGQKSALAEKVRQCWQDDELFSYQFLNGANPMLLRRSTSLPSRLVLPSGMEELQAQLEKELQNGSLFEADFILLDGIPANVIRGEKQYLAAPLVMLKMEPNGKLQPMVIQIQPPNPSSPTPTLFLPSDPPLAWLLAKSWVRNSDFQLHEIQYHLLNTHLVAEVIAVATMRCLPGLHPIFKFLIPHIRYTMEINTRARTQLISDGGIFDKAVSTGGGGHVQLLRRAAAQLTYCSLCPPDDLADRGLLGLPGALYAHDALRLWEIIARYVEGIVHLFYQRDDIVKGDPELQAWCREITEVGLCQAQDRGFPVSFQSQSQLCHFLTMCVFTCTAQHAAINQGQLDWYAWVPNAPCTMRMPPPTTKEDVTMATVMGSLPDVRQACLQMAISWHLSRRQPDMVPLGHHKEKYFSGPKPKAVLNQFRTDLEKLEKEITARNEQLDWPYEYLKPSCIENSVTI
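Purified human 12hLO (150 nM final) in 25 mM Hepes, 0.01% Triton X-100, pH 7.0 was preincubated 15 min at room temperature with compound. Then 40 uM arachidonic acid was added, 30 min. Hydroperoxide was read by Fe-XO absorbance ratio 573/405 nm.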
KCNH2 WT inh: inhibitors of human wildtype KCNH2 potassium channel | Q12809 | actives 0.37% (n = 340,000) | U2OS, BacMam KCNH2, thallium flux FluxOr; stronger effect = lower value | activity change, % at 1.84 µM;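 active = maximum activity change below -70%; inconclusive = maximum activity change between -70% and -50%; inactive = maximum activity change above -50%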; note: % is set by controls: 0 for no effect and ±100 for the full control effect
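U2OS cells transduced with wild-type KCNH2 virus are loaded with FluxOr dye for 45 min, and thallium flux is measured in kinetic reads before and after stimulation buffer. Rate constants are normalized to DMSO controls.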
* marks the source's active call; other numbers are inactive results; i = inactive; ? = inconclusive; . = no result shown; ! = not confirmed by another sample; [ ] = remark or other dose. In the library only some 3% were active in any assay of this set; here they are far more common.

SMILES	LDHA inh	KCNH2 3.1 block	ClpP mod	Chronic BCR inh	ALOX12 inh	KCNH2 WT inh
CC(Oc1cccc(Cl)c1)c1nc(-c2ccncc2)no1 (centres undefined)	6.4	.	.	.	-7.0%	.
CN1CCN(c2c(F)cc3c(=O)c(C(=O)O)cn4c3c2SCC4)CC1	14.1	-7.4	28.2µM*	12.2%	?	1.8
Cc1c(CC(=O)NCCc2ccccc2F)c(=O)oc2c(C)c3occ(C(C)(C)C)c3cc12	-8.1	.	?	.	-18.6%	.
Nc1cc(C(=O)c2ccccc2)ccc1N1CCOCC1	0.4	-4.5	-0.7%	-15.1%	0.0%[57.4 µM]	11.6
O=C(O)c1cc(-c2ccc(/C=N/NC(=S)Nc3ccccc3)o2)ccc1Cl	9.6	-6.3	.	?	28.2µM*	0.4
C=CCc1cccc(C2Nc3ccccc3C(=O)N2O)c1O (centres undefined)	2.5	3.0	2.3%	1.7%	108.8%	-14.2
N#Cc1c(SCC(=O)O)nc(N2CCOCC2)c2c1CCCC2	-5.5	7.4	.	14.4%	5.3%	-7.6
CC(=O)N[C@@H]1C[C@H](Cn2cc(C3CC3)nn2)[C@@H](O)[C@H]1O	.	.	.	.	69.5%[176 µM]	.
CCCCc1ccc(NC(=O)C(=O)NCCN2CCN(Cc3ccc([N+](=O)[O-])cc3)CC2)cc1	-8.8	-169.1*	-1.3%	-3.2%	-14.0%	-245.1*
O=C(Cc1cccc(F)c1)N1CCC2(CC1)NC(=O)N(Cc1ccccc1Cl)C2=O	.	.	.	.	-5.3%	.
COc1ccc(S(=O)(=O)N2CCN(c3nc(-c4cccs4)nc4ccccc34)CC2)cc1	-9.4	.	28.2µM*!	.	.	.
CCSc1nc(-c2ccc(OC)cc2)ccc1C#N	-6.4	-5.2	28.2µM*	4.3%	0.0%	1.0
O=C(NC1CCCCCC1)c1cccs1	-2.8	-3.5	0.7%	?	13.7%	-83.2*
COc1ccc(C(=O)/C=C/Nc2ccc([N+](=O)[O-])cc2)cc1	-4.3	-3.5	-15.3%	?	?	-23.3
CC1OC2(C)OC(=N)C1(C#N)C(C#N)(C#N)C2c1ccccc1 (centres undefined)	11.7	-6.1	25.1µM*	1.1%	?	0.4
COC[C@@H]1CN(C(=O)CC2=CCCCC2)C[C@H]1c1ccccn1	.	.	.	.	29.3%	.
Cc1cc(C2=NNC(=Nc3ccccc3)SC2)c(C)n1CC1CCCO1 (centres undefined)	-36.3*	.	.	.	-21.1%	.
COc1ccccc1/C=C/C(=O)OCCN1CCOCC1	-6.8	2.6	25.1µM*	?	-15.2%	-8.4
Cn1c(=O)c2c(ncn2CC(=O)N2CC(C(=O)N3CCCCC3)Oc3ccccc32)n(C)c1=O (centres undefined)	-0.6	.	.	.	8.3%	.
COC(=O)c1cc(=O)nc2sccn12	-1.8	24.5	28.2µM*	?	0.0%[57.4 µM]	-14.7
CCC(CC)C(=O)Nc1nnc(-c2cccs2)s1	-5.6	8.7	25.1µM*	?	-8.8%[57.4 µM]	-2.7
CCOc1ccccc1NC(=O)C(NCCc1ccc(OC)cc1)c1ccccc1 (centres undefined)	0.1	-33.4	-0.8%	?	0.0%	3.2
CCc1c(C)nc(SCC(=O)N2CCN(c3ccccc3OC)CC2)[nH]c1=O	-4.8	1.9	0.9%	4.1%	-3.3%	-4.4
O=C(Nc1nc2ccccc2s1)c1ccc2c(c1)OCCN(CCC(F)(F)F)C2	.	.	.	.	-6.4%[176 µM]	.
COc1ccc2c(c1)C1NC(=S)NC(C)(O2)C1C(=O)Nc1ccc(Cl)cc1 (centres undefined)	-3.0	26.4	-5.4%	-0.2%	39.8µM*	4.8
SMILES	LDHA inh	KCNH2 3.1 block	ClpP mod	Chronic BCR inh	ALOX12 inh	KCNH2 WT inh
COc1cc(/C=C2\SC(N3CCC(C)CC3)=NC2=O)ccc1O	1.9	1.5	14.1µM*	?	?	-1.3
Cc1oc(-c2ccc(Cl)cc2)nc1CN1CCC(C(=O)NCc2ccco2)CC1	-0.7	-71.0*	-3.9%	-2.0%	.	18.4
O=C(Cc1ccccc1Cl)N1CCC2(CC1)NC(=O)N(c1ccc(F)cc1)N2	.	.	.	.	2.24µM*	.
Cc1noc(/C=C/N(C)C)c1S(=O)(=O)N(C)Cc1ccc(F)cc1	-4.6	-198.6*	0.4%	?	-2.9%	-133.6*
COc1ccc2cc(CCNC(=O)c3cc4ccccc4o3)c(=O)[nH]c2c1	-4.6	-3.8	-17.4%	-0.2%	-0.1%	-80.1*
COc1ccc2c(C)cc(SCC(=O)N(C)Cc3ccccc3)nc2c1	-0.3	.	.	.	?	.
CC(NC(=O)c1ccc2ccccc2n1)c1cccs1 (centres undefined)	-13.1	.	.	.	?	.
O=C(COC(=O)c1ccco1)Nc1ccc2c(c1)OCO2	0.2	-3.8	-1.1%	4.4%	-20.2%	-10.7
O=[S+]([O-])(c1ccccc1)N1CCCC2(CC(c3cccnc3)=NO2)C1 (centres undefined)	.	.	.	.	-0.5%[6.33 µM]	.
Cc1cccc(C2Nc3ccccc3C(=O)N2CCc2ccccc2)n1 (centres undefined)	1.5	0.6	17.8µM*	2.6%	-20.1%	-24.8
CCc1ccc2[nH]c(C(=O)N(C)c3ccc(F)cc3F)cc2c1	4.2	-70.8*	0.5%	1.5%	-6.3%	-1.1
CCOC(=O)/C(C#N)=C/c1ccc(OCc2ccc(Cl)cc2Cl)cc1	1.3	.	.	.	28.1%	.
O=C(Cc1ccc(Cl)cc1)N1CCC2(CC1)NC(=O)N(c1ccccc1Cl)N2	.	.	.	.	1.41µM*	.
Cc1nc2ccc(Cl)cc2cc1C(=O)NCCOc1ccc(F)cc1	-10.8	.	.	.	-7.5%	.
CCCC(c1nnnn1Cc1ccco1)N1CCN(c2cc(Cl)ccc2C)CC1 (centres undefined)	0.7	-8.1	0.1%	2.4%	?	-5.7
N#C/C(=C/c1cccc(O)c1)C(=O)Nc1ccc(N2CCOCC2)cc1	-4.4	.	.	.	?	.
Cc1ccc(Nc2nc(-c3ccc(S(=O)(=O)N4CCOCC4)cc3)cs2)cc1	-3.3	-1.6	12.6µM*	.	?	18.2
Cc1cccc(C)c1NC(=S)N/N=C1\CC2CC=CC12 (centres undefined)	-7.2	-131.2*	.	?	0.1%	7.1
Brc1ccc(C2=CC(c3cccs3)n3ncnc3N2)cc1 (centres undefined)	0.5	-12.1	31.6µM*	?	39.8µM*	-28.2
COc1cccc(-c2nn(-c3ccccc3)cc2CO)c1	-3.5	13.0	0.1%	.	10.6%	-10.0
CC(=O)c1ccc(OCc2coc(-c3cccc(Cl)c3)n2)cc1	0.5	.	.	.	?	.
Nc1ccc(N(c2ccccc2)c2ccc(N)cc2)cc1	5.1	-4.6	35.5µM*	0.8%	-17.0%	-0.3
